Assay [1] has as its target T1, Tyrosine-protein phosphatase non-receptor type substrate 1 (Homo sapiens) + Leukocyte surface antigen CD47 (Homo sapiens) (UniProt P78324+Q08722). Briefly: CD47-SIRPalpha protein protein interaction - LANCE assay qHTS validation (AID 1347057; active = well fitted curve in the direction sought with a large enough effect in the signal ratio, with a control signal flat, not every such curve was filed as active; the % refers to the signal ratio; also: series mostly up to about 38 µM). The essentials:
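Inhibition of soluble CD47/SIRPalpha ectodomain association by titrated compounds, measured as 665/615 nm time-resolved FRET ratio after sequential 30 min room-temperature incubations.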
On the technique in general: Time-resolved FRET reads energy transfer from a long-lived donor to a nearby acceptor.

For assay [2], the target named is T1, Tyrosine-protein phosphatase non-receptor type substrate 1 (Homo sapiens) + Leukocyte surface antigen CD47 (Homo sapiens). Briefly: CD47-SIRPalpha protein protein interaction - Alpha assay qHTS validation (AID 1347059).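 Also: bead proximity luminescence from CD47 binding SIRPalpha after compound preincubation with SIRPalpha.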 The essentials:
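SIRPalpha-biotin 25 nM + cpd, 30 min RT, dark; add CD47-His 12.5 nM, 30 min; add Ni-NTA/SAV beads 10 ug/mL, 30 min; AlphaScreen. Buffer PBS pH 7.4 + 0.05% IGEPAL CA-630. Non-biotinylated SIRPalpha as control inhibitor.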
A general note: qHTS replaces the single test concentration by a dilution series.

In assay [3] the target is Parathyroid hormone/parathyroid hormone-related peptide receptor (Homo sapiens) (UniProt Q03431). Put plainly: qHTS for PTHR1 Agonists: Optimization Screen against the NCGC LOPAC library (AID 1347079).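 Also: GloSensor cAMP luminescence in HEK-293 GP2 cells expressing human PTHR1 with IBMX.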 A digest of the protocol:
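Signal increase flags agonism. GP2 cells, derived from HEK-293, express human PTHR1 and a GloSensor cAMP construct.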

The target in assay [4] is N-terminal Xaa-Pro-Lys N-methyltransferase 1 (Homo sapiens) (UniProt Q9BV86). Put plainly: qHTS Assay for Inhibitors of N-terminal methyltransferase 1 (NTMT1): LOPAC validation of the NTMT1 SAHH-coupled ThioGlo3 Assay (AID 1347143).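 Also: SAH from peptide methylation measured as thiol fluorescence via SAHH coupling and ThioGlo3; nearly all actives have a fitted effect of over 70% in size.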 Also: potency is read from the fitted curve at half-maximal effect. A digest of the protocol: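 Steps: dispense 125nM NTMT1; pin-transfer test compounds at several concentrations, with 1uM RCC1-6 peptide as control; incubate 1 min; start with reagent holding 100uM SAM, 10uM SAHH, 15uM ThioGlo3; read at 0 and 30 min.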
Sequence of N-terminal Xaa-Pro-Lys N-methyltransferase 1 (Homo sapiens) (Q9BV86 whole entry, looked up): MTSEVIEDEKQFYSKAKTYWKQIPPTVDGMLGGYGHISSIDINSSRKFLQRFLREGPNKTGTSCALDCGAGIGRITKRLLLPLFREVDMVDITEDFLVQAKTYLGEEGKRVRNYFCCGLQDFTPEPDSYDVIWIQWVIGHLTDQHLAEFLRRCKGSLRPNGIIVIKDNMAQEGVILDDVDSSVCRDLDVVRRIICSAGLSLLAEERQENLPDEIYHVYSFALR

The target of assay [5] is Furin (Homo sapiens) (UniProt P09958). Put plainly: Furin counterscreen qHTS for Zika virus inhibitors (AID 1347149). Also: potency is read from the fitted curve at half-maximal effect; nearly all actives have a fitted effect of over 70% in size. A digest of the protocol:
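Counterscreen measures cleavage of 2 microM BOC-RVRR-AMC, below its ~15 microM Km, by 5 nM full-length human furin at pH 7.0 after a 15-min compound preincubation. Inhibition derives from the 15-min fluorescence increase at 37C.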
On the technique in general: The purpose of a counterscreen is to sort out artefacts and off-target activity.

For assay [6], the system named is Zika virus NS2B-NS3 protease (linked construct). Briefly: Confirmatory screen NINDS AMC qHTS for Zika virus inhibitors (AID 1347152).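 Also: AMC fluorescence gain from cleaved Bz-Nle-KRR-AMC substrate over 15 min; top concentration of the series differs between compounds; nearly all actives have a fitted effect of over 70% in size.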 A digest of the protocol:
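Purified NS2B-NS3 protease with NS2B hydrophilic domain linked to NS3 protease domain by flexible linker, 1 nM final in 10 mM Tris-HCl pH 8.0, 0.01% Tween 20. Compounds preincubated 15 min, room temperature; Bz-Nle-KRR-AMC 10 microM (Km 18.3 µM); 15-min fluorescence change, 4-parameter Hill fit.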

In assay [7] the test system is Zika virus NS2B-NS3 protease (unlinked complex). Briefly: Confirmatory screen GU AMC qHTS for Zika virus inhibitors (AID 1347153). Also: nearly all actives have a fitted effect of over 70% in size. The essentials: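 Unlinked NS2B-NS3 complex (25 nM) in 10 mM Tris-HCl pH 8.0, 0.01% Tween 20 preincubated 15 min with compound, then 10 microM Bz-Nle-KRR-AMC (Km 18.3 µM). Fluorescence change over 15 min, normalized, Hill-fitted.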
Assay [8] has as its system Zika virus NS2B-NS3 protease (unlinked). Put plainly: Optimization of GU AMC qHTS for Zika virus inhibitors: Unlinked NS2B-NS3 protease assay (AID 1347151). Also: nearly all actives have a fitted effect of over 80% in size. Also: potency is read from the fitted curve at half-maximal effect. The essentials:
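Noncovalent complex of NS2B hydrophilic domain and NS3 protease domain, 25 nM final, in 10 mM Tris-HCl pH 8.0, 0.01% Tween 20. AMC fluorescence change over 15 min at room temperature was fitted to a 4-parameter Hill equation.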

In assay [9] the test system is Zika virus NS2B-NS3 protease. Briefly: Primary screen GU AMC qHTS for Zika virus inhibitors (AID 1347154). Also: nearly all actives have a fitted effect of over 70% in size. Also: potency is read from the fitted curve at half-maximal effect. The essentials:
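Unlinked Zika NS2B hydrophilic domain–NS3 protease complex at 25 nM in 10 mM Tris-HCl pH 8.0, 0.01% Tween 20, with an AMC peptide substrate. Fluorescence change (340/450 nm) over 15 min at room temperature, normalized to controls, fitted to 4-parameter Hill.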

Assay [10] deals with T1, Tyrosine-protein phosphatase non-receptor type substrate 1 (Homo sapiens) + Leukocyte surface antigen CD47 (Homo sapiens). Briefly: CD47-SIRPalpha protein protein interaction - HTRF assay qHTS validation (AID 1347058; active = well fitted curve in the direction sought with a large enough effect in the signal ratio, not every such curve was filed as active; the % refers to the signal ratio; also: series mostly up to about 38 µM). A digest of the protocol: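 Soluble extracellular domains (6His-CD47, Avi-tag-biotinylated SIRPalpha) in PBS pH 7.4 with 0.05% IGEPAL CA-630. Compounds were preincubated 30 min at RT with CD47 and anti-His-Eu, then SIRPalpha and SAV-XL665 were added. TR-FRET 665/615 ratio.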

Unmarked numbers belong to inactive results. Inconclusive results are not listed. The source made the active and inactive calls. Unless noted, calls follow the shape of the dose curve; as a rule, active = well fitted curve in the direction sought with a large enough effect; inconclusive = small, poorly fitted or top-dose-only effect, or another doubt; inactive = no such curve, though single readings can be large; an effect the other way counts as inactive or inconclusive.

T1 sequence (P78324 whole entry, looked up, the tested form may be a part): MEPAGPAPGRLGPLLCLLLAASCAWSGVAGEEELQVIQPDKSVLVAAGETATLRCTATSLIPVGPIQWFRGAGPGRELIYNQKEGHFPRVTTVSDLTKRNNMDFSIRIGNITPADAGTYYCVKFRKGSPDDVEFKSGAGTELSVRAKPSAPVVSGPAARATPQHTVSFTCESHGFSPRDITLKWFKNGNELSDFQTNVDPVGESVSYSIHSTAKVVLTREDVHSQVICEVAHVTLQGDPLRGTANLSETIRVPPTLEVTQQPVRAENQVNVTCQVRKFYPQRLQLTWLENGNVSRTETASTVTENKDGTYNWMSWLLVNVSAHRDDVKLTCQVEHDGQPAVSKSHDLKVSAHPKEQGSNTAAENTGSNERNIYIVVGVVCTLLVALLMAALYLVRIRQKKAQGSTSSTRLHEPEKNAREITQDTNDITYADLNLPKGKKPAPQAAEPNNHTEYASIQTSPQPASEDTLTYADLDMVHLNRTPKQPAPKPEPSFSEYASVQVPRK
T1 sequence (Q08722 whole entry, looked up, the tested form may be a part): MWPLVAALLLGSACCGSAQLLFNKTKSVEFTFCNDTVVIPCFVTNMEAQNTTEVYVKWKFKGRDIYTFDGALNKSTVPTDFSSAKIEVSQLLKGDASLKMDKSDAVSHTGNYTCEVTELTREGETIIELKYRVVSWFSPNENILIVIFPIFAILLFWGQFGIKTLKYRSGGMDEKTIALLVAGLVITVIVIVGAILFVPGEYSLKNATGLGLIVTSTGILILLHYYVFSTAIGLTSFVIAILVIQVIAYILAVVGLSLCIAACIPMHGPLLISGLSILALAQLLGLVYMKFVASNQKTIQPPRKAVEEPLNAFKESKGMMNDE
Sequence of Parathyroid hormone/parathyroid hormone-related peptide receptor (Homo sapiens) (Q03431 whole entry, looked up): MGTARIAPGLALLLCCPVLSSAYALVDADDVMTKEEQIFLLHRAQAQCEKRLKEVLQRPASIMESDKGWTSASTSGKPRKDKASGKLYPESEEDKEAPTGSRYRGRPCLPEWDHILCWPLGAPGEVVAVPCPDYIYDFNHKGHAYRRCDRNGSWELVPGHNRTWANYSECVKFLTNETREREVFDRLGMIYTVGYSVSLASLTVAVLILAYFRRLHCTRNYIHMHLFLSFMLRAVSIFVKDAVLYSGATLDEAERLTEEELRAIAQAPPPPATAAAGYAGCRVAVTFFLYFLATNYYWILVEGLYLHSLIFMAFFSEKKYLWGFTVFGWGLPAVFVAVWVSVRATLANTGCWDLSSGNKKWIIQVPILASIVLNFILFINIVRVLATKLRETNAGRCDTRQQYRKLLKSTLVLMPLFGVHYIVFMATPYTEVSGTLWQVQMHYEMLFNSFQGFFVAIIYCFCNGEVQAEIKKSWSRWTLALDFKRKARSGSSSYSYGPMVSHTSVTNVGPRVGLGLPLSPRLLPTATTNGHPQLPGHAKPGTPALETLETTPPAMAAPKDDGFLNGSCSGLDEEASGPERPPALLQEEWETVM
Sequence of Furin (Homo sapiens) (P09958 whole entry, looked up): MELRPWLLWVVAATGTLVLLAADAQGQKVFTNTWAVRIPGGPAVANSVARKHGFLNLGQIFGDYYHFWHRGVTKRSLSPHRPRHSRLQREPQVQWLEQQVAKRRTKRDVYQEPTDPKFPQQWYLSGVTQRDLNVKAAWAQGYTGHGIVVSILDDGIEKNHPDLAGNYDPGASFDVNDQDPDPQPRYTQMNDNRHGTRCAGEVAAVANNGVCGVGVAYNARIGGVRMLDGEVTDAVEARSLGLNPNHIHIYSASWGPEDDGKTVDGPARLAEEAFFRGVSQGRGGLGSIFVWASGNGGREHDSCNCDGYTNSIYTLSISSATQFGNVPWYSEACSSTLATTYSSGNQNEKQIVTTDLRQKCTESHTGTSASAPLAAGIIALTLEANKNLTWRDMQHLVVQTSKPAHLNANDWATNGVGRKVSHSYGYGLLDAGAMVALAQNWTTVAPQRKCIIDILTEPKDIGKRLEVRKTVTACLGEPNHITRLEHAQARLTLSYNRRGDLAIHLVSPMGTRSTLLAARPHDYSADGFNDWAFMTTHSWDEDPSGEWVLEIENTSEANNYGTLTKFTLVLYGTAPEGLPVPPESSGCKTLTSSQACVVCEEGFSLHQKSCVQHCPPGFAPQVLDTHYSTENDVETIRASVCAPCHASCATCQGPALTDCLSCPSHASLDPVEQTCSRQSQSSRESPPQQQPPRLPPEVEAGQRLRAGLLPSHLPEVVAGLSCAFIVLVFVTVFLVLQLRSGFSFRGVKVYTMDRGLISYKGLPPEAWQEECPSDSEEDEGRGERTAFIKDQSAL

For the molecule `COc1cc2c(CCNC(C)=O)c[nH]c2cc1O`, the Potency result in [1], in assay [2], in assay [3], in assay [4], in assay [6] and in [7] was “inactive” throughout. Moreover, the Potency in assay [5] was 27.1 µM (active).

Take `CCN(c1nc(N)c(C(=O)N=C(N)N)nc1Cl)C(C)C`: the Potency result in assay [1], in [2], in assay [3] and in [4] was “inactive” throughout.

Regarding `CC(C)C[C@H](NC(=O)C1OC1C(=O)O)C(=O)NCCCCN=C(N)N` (stereo partly specified), the Potency entry in [1], in assay [2], in assay [3], in [4] and in [8] was “inactive” throughout.

Consider `Oc1ccc(/C=C/c2ccc(/C=C/c3ccc(O)cc3)c(Br)c2)cc1`, for which the Potency entry in assay [1], in assay [2], in [3], in assay [4] and in assay [8] was “inactive” in each case.

For the molecule `N=C(N)c1ccc(OCCCCCOc2ccc(C(=N)N)cc2)cc1` (tested in a mixture with another compound), the Potency entry in assay [1], in [2] and in [3] was “inactive” in each case. In addition, the Potency in assay [4] is 20 µM (active).

For `NC(=O)CC[C@H](N)C(=O)O`, the Potency entry in assay [1], in assay [2], in [3], in [4] and in [8] was “inactive” throughout.

Regarding `COc1cc([C@@H]2c3cc4c(cc3[C@H](O)C3COC(=O)[C@@H]32)OCO4)cc(OC)c1OC` (stereo partly specified), the Potency result in assay [1], in assay [2], in [3], in assay [4] and in assay [8] was “inactive” throughout.

`C[C@H](O)C(=O)C1=Nc2c(nc(N)[nH]c2=O)NC1`: the Potency result in assay [1], in assay [2] and in assay [3] was “inactive” throughout. Also, the figures for the Potency in [4] and in [8] were 44.7 µM (active) and 23.8 µM (active), respectively.

Regarding `Nc1nc2[nH]c(=O)cnc2c(=O)[nH]1`, the Potency result in [1], in [2] and in assay [3] was “inactive” in each case. In addition, the Potency in assay [4] was 56.2 µM (active); in assay [8], 13.4 µM (active).

With `CCCCCCCC/C=C\CCCCCCCC(=O)NCCc1ccc(O)c(O)c1`, the Potency entry in [1], in assay [2], in assay [3] and in assay [4] was “inactive” in each case. Moreover, the Potency in assay [8] was 7.52 µM (active); in assay [9], 16.8 µM (active).

For the molecule `COc1ccc(-c2ccc(N)[n+](CCCC(=O)O)n2)cc1`, the Potency entry in [1], in [2], in assay [3], in [4] and in assay [8] was “inactive” each time.

On to `O=C1OC(=O)C2C3CCC(O3)C12` (stereo unspecified), for which the Potency result in [1], in [2], in [3], in assay [4] and in [8] was “inactive” each time.

`O=C(O)Cc1ccc(O)c(O)c1`: the Potency result in [1], in assay [2], in [3] and in assay [8] was “inactive” each time. For the same molecule, the Potency in assay [4] was 31.6 µM (active).

As to `O=C(O)C1=CCNCC1`, the Potency result in [1], in [2], in assay [3], in assay [4], in assay [8] and in [9] was “inactive” in each case.

Regarding `NCCCCN`, the Potency result in assay [1], in [2], in assay [3], in assay [4] and in assay [8] was “inactive” in each case.

With `O=c1cc(-c2ccccc2F)[nH]c2cc3c(cc12)OCO3`, the Potency result in assay [1], in assay [2] and in assay [3] was “inactive” in each case. Also, the Potency in assay [4] was 56.2 µM (active).

Consider `Cn1cc(C(F)(F)F)nc1-c1ccc(OCC(O)CNCCOc2ccc(O)c(C(N)=O)c2)cc1` (stereo unspecified), for which the Potency entry in assay [1], in assay [2] and in [3] was “inactive” each time. In addition, the Potency is 56.2 µM (active) in assay [4], 24.1 µM (active) in assay [5] and 26.7 µM (active) in assay [8].

For `Cc1cc(Cn2cnc3c2C[C@@H](C(=O)O)N(C(=O)C(c2ccccc2)c2ccccc2)C3)ccc1N`, the Potency result in assay [1] and in assay [8] was “inactive” throughout. Also, the result in assay [10] was inactive.

For the molecule `NCCS(=O)O`, the Potency entry in assay [1], in [2], in assay [3], in assay [4], in assay [8] and in [9] was “inactive” throughout.

Turning to `N#Cc1cc2nc(O)c(O)nc2cc1[N+](=O)[O-]`, the Potency result in assay [1], in assay [2], in [3], in assay [4], in assay [8] and in [9] was “inactive” each time.

`CSC(=N)N`: the Potency result in assay [1], in [2], in [3], in assay [4] and in assay [9] was “inactive” throughout.

Take `CC(C)(C)c1cc(/C=C(\C#N)C(N)=S)cc(C(C)(C)C)c1O`: the Potency entry in assay [1], in [2], in assay [3], in assay [4] and in assay [9] was “inactive” throughout. Further, in assay [8], the Potency is 21.2 µM (active).

With `COc1ccc(C(=O)NCc2cccnc2)cc1C(=O)NCc1cccnc1`, the Potency entry in assay [1], in [2], in [3] and in [8] was “inactive” in each case.

In the case of `CC(=O)N[C@@H](Cc1c[nH]c2ccccc12)C(=O)OCc1cc(C(F)(F)F)cc(C(F)(F)F)c1`, the Potency result in assay [1], in [2], in [3], in assay [4], in assay [8] and in assay [9] was “inactive” in each case.

Regarding `N#CC(=C(\N)Sc1ccccc1N)/C(C#N)=C(/N)Sc1ccccc1N`, the Potency result in assay [1] and in assay [2] was “inactive” in each case. The Potency in assay [4] is 56.2 µM (active).

Regarding `CCCCCCC(=O)OC1CC(C)(C)NC(C)(C)C1`, the Potency result in assay [1], in [2], in [3], in assay [4], in [8] and in [9] was “inactive” each time.

As for `O=c1cc(O)cc(/C=C/c2ccc(O)c(O)c2)o1`, the Potency entry in assay [1], in [2] and in [3] was “inactive” throughout. For the same molecule, the Potency in [8] was 13.4 µM (active).

As to `Cn1cc(C(=O)OCC2CCN(CCNS(C)(=O)=O)CC2)c2ccccc21`, the Potency result in assay [1], in assay [2], in assay [3], in assay [4], in [8] and in assay [9] was “inactive” throughout.

For the molecule `NC[C@@H]1O[C@H](c2ccccc2)Cc2c1ccc(O)c2O`, the Potency entry in [1], in assay [2], in assay [3], in assay [8] and in assay [9] was “inactive” each time.

`COc1ccc2c(c1)c(CC(=O)O)c(C)n2C(=O)c1ccccc1`: the Potency entry in [1], in [2], in assay [3] and in assay [8] was “inactive” in each case.

For the molecule `COC(=O)C1=C(C)NC(C)=C([N+](=O)[O-])C1c1ccccc1C(F)(F)F` (stereo unspecified), the Potency result in assay [1], in [2], in assay [3], in [4] and in assay [9] was “inactive” each time.

The values are drawn from PubChem BioAssay (NCATS).
